This is an account of results in PubChem BioAssay AID1851 (National Center for Advancing Translational Sciences (NCATS), 2009).

The campaign covered roughly 16,000 compounds. About 4,000 (25%) were called active. Inconclusive results (about 26%) are left out. Not all results are given here. Values without a mark were called inactive. Calls follow the shape of the dose curve; as a rule, active = well fitted curve in the direction sought with a large enough effect; inconclusive = small, poorly fitted or top-dose-only effect, or effect the other way; inactive = no such curve, though single readings can be large or run the other way.
% is scaled to controls: 0 for no effect and ±100 for the full control effect.

The target in this assay is Cytochrome P450 2C9 (Homo sapiens) (UniProt P11712). Put plainly: Cytochrome panel assay with activity outcomes. Particulars: recombinant CYP, pro-luciferin dealkylation, luminescence, p450-cyp2c9; series mostly up to 57.1 µM.
Sequence of Cytochrome P450 2C9 (Homo sapiens) (P11712 whole entry, looked up): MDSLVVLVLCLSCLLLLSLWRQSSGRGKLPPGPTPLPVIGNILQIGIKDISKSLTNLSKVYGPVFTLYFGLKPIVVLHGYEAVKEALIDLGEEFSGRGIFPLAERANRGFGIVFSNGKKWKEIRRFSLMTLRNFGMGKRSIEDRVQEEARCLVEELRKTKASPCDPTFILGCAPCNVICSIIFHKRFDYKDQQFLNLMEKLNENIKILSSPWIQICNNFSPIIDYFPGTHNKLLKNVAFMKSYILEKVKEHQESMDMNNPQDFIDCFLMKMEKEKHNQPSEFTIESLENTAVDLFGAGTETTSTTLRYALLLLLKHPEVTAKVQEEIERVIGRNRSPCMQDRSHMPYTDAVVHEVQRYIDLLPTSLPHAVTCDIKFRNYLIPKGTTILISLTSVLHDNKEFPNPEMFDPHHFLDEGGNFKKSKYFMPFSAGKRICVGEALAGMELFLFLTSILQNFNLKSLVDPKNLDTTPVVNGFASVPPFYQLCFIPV
Consider `CCCCC1(C)Nc2ccccc2-c2nc3ccccc3n21` (stereo not given), for which the AC50 is 12.6 µM (active).

Take `CC#C[C@]1(O)CC[C@H]2[C@@H]3CCC4=CC(=O)CCC4=C3[C@H](c3ccc(N(C)C)cc3)C[C@@]21C`: the AC50 result is “inactive”.

Regarding `COC(=O)C/C=C\[C@@H](C)[C@@H](/C=N\O[C@@H](C)CN1CCCc2nc(C)c(C)cc21)OC`, the activity, negative = inhibition is -19.3% [at 11.4 µM].

On to `Cc1nc2cnc(N3CCNCC3)nc2n(-c2ccccc2)c1=O`, for which the AC50 entry is “inactive”.

In the case of `O=C(Cn1cccc1C(=O)c1ccccc1)NCc1cccs1`, the AC50 entry is “inactive”.

For `Cc1cc(C)n(-c2ccc(C(=O)Nc3cc(C(F)(F)F)ccc3N3CCOCC3)cc2)n1`, the AC50 is 0.0794 µM (active).

Consider `N[C@H](C(=O)O)c1cccc(O)c1`, for which the AC50 result was “inactive”.

As to `Cc1n[nH]c(=S)n1/N=C/c1ccccc1OCc1ccc(Cl)cc1`, the AC50 entry was “inactive”.

With `O=C(CN(Cc1ccco1)C(=O)c1cccc(Cl)c1)Nc1c(Cl)cc(Cl)cc1Cl`, the AC50 is 11.2 µM (active).

On to `COc1ccc(CCNC(=O)COc2ccc(S(=O)(=O)NC3CCCCC3)cc2Cl)cc1`, for which the AC50 is 2.51 µM (active).

On to `Fc1cc(Br)ccc1NC(=S)NCCc1ccccc1`, for which the AC50 was 10 µM (active).

Turning to `Cc1ccc(C(=O)c2cn[nH]c2-c2cc(Cl)ccc2O)cc1`, the AC50 was 2.24 µM (active).

Regarding `CN1CCc2cc3c(cc2[C@@H]1[C@@H]1C(=O)Oc2c1ccc1c2OCO1)OCO3`, the AC50 was 12.6 µM (active).

`CS(=O)(=O)Nc1cccc(-c2ccc3ncnc(N4CCOCC4)c3c2)c1`: the activity, negative = inhibition was -1.72% [at 2.29 µM].

In the case of `Clc1ccccc1-c1nc(NCc2cccnc2)c2ccccc2n1`, the activity, negative = inhibition was -14.1% [at 2.29 µM].

With `C=C[C@@]1(C)CC(=O)[C@@]2(O)[C@@]3(C)[C@@H](O)CCC(C)(C)[C@@H]3[C@H](O)[C@H](OC(C)=O)[C@@]2(C)O1`, the AC50 entry is “inactive”.

In the case of `CN(C)CCCNC(=O)c1cc2c3ccccc3n(C)c2s1`, the AC50 entry is “inactive”.

Regarding `COC(=O)N1CCC2(CCN(C(=O)Nc3ccc(OC)cc3)CC2)CC1`, the AC50 result was “inactive”.

For the compound `CC(=O)Nc1ccc(N2CCCCC2)cc1`, the AC50 entry was “inactive”.

Turning to `CCNc1ncc2nc(-c3cn(C)c4ccccc34)c(=O)n(Cc3cccc(OC)c3)c2n1`, the AC50 entry was “inactive”.

For the compound `FC(F)(F)c1cccc(-c2nc3nc(Cl)c(Cl)nc3[nH]2)c1`, the AC50 is 3.98 µM (active).

As for `FC(F)(F)c1cc(-c2ccco2)nc(NCCc2ccccc2)n1`, the AC50 is 1.41 µM (active).

Turning to `CCCN(CCC)CCCNC(=O)c1cc2cc3ccc(OC)cc3nc2o1`, the AC50 result was “inactive”.

Take `OC[C@@H]1O[C@@H](n2cnc3c(NC4CCCC4)ncnc32)[C@H](O)[C@H]1O`: the AC50 entry was “inactive”.

As to `O=C(CCCN1CCC(O)(c2cccc(C(F)(F)F)c2)CC1)c1ccc(F)cc1`, the AC50 entry is “inactive”.

In the case of `O=C(O)CCC(=O)c1ccc2sc3ccccc3c2c1`, the activity, negative = inhibition is -2.22% [at 11.4 µM].

As to `N#Cc1cccc(-c2nccc(NCc3ccccc3)n2)c1`, the activity, negative = inhibition was -19.1% [at 2.29 µM].

As to `NS(=O)(=O)c1ccc(NCc2ccccc2OCc2ccccc2F)cc1`, the AC50 is 3.98 µM (active).

As to `c1ccc(CCc2cccnc2)nc1`, the activity, negative = inhibition was -6.59% [at 11.4 µM].

As for `O=C(Nc1ccccc1)N1CCSc2cc(Cl)ccc21`, the half-maximal activity concentration (AC50) is 2.24 µM (active).

For the compound `Cc1ccc(CNC(=O)Cn2cncn2)cc1`, the AC50 entry is “inactive”.

`CC(=O)c1ccc(NC(=O)C2(c3ccccc3)CCOCC2)cc1`: the AC50 was 5.01 µM (active).

`O=C(c1ccccc1)[C@@H]1O[C@H]1c1ccc(-c2ccccc2)cc1`: the AC50 was 12.6 µM (active).

`COc1ccc(/C=C/C(=O)c2ccoc2)cc1`: the AC50 was 28.2 µM (active).

On to `CC(=O)OC[C@@H]1O[C@@H](O/N=C2/C[C@@H](O)[C@@H](O)[C@@H]3[C@@H]4C(=O)N([C@@H](C)c5ccccc5)C(=O)[C@H]4CC[C@@H]23)[C@H](OC(C)=O)[C@H](OC(C)=O)[C@@H]1OC(C)=O`, for which the activity, negative = inhibition is 16.3% [at 11.4 µM].

As to `CC(=O)Nc1ccc(NC(=O)c2ccccc2CC[N+](=O)[O-])cc1`, the AC50 entry is “inactive”.

Consider `Cc1sc(NC(=O)c2ccc(OCC(C)C)cc2)c(C(N)=O)c1-c1ccc(Cl)cc1Cl`, for which the AC50 is 0.562 µM (active).

Regarding `COc1ccc(C(=O)N2CCC[C@@]3(CCN(C(=O)NC(C)C)C3)C2)cc1`, the AC50 result was “inactive”.

For `COc1ccc(/C=N/NC(=O)c2ccn[nH]2)cc1COc1ccc(F)cc1`, the AC50 was 25.1 µM (active).

As for `COc1ccc(-c2nc3cnc(N4CCN(C)CC4)nc3n(Cc3ccc(F)cc3)c2=O)cc1`, the AC50 result was “inactive”.

On to `CO[C@H]1C[C@@H](O[C@@H]2[C@H](C)[C@H](O[C@@H]3O[C@@H](C)C[C@@H](N(C)C)[C@@H]3O)[C@H](C)C[C@]3(CO3)C(=O)[C@H](C)[C@H](O)[C@H](C)[C@H](C)OC(=O)[C@@H]2C)O[C@@H](C)[C@H]1O`, for which the AC50 entry was “inactive”.

With `CC(N)=NCc1cccc(CN)c1`, the AC50 result was “inactive”.

On to `O=C1[C@H]2[C@H]3[C@H](O)[C@H](O)C/C(=N/OC[C@@H](O)COCc4ccco4)[C@H]3CC[C@@H]2C(=O)N1C[C@@H]1CCCO1`, for which the activity, negative = inhibition was 7.75% [at 11.4 µM].

Consider `C=C[C@H](N)CCC(=O)O`, for which the AC50 entry was “inactive”.

For `Cc1ccc(NC(=O)c2sccc2SCc2cccc(C(F)(F)F)c2)cc1`, the AC50 is 2.51 µM (active).

Turning to `CC(C)CC(=O)N[C@H](C(=O)N[C@H](C(=O)N[C@@H](CC(C)C)[C@H](O)CC(=O)N[C@@H](C)C(=O)N[C@@H](CC(C)C)[C@H](O)CC(=O)O)C(C)C)C(C)C`, the AC50 entry was “inactive”.

For the compound `COC(=O)C1CCN(CC(=O)Nc2sc3c(c2C#N)CCC3)CC1`, the AC50 is 5.62 µM (active).

For `C#CCSc1nnc(-c2sc3ccccc3c2Cl)o1`, the AC50 entry was “inactive”.

For the compound `CC(C)CO/N=C1/C[C@@H](O)[C@@H](O)[C@@H]2[C@@H]3C(=O)N(C[C@@H]4CCCO4)C(=O)[C@H]3CC[C@H]12`, the activity, negative = inhibition is 9.45% [at 11.4 µM].

For the compound `COc1ccc(CCN(C(=O)C(F)(F)F)C(C(=O)NC2CCCC2)c2cccs2)cc1` (stereo not given), the AC50 is 3.16 µM (active).

On to `O=C(/C(=C/c1ccc(Cl)cc1)c1nc2ccccc2[nH]1)c1ccccc1`, for which the AC50 was 0.631 µM (active).

As to `COc1ccc2c(c1)c(=O)oc1c(C)c(OCC(=O)N3CCc4ccccc4C3)ccc12`, the AC50 is 1 µM (active).

On to `COc1ccccc1CNc1ncncc1-c1ccccc1C`, for which the activity, negative = inhibition is 11.7% [at 2.29 µM].

Consider `C[C@H](Oc1ccccc1)C(=O)N[C@@H]1C(=O)N2[C@@H]1SC(C)(C)[C@@H]2C(=O)O`, for which the AC50 entry was “inactive”.

For the compound `CN(C)c1nc(N)c(C(=O)N=C(N)N)nc1Cl`, the AC50 entry was “inactive”.

`NCCSCCc1ccccc1`: the activity, negative = inhibition is -27.8% [at 11.4 µM].

With `CN(C)CCNc1nc2c(c(=O)n(C)c(=O)n2C)n1C`, the activity, negative = inhibition is 4.45% [at 11.4 µM].

In the case of `CN(C)c1ncc2nc(-c3ccc(F)cc3)c(=O)n(Cc3cccs3)c2n1`, the AC50 entry was “inactive”.

For the compound `COc1cccc(C2C3(C#N)C(N)=NC(OC)(OC)C23C#N)c1` (stereo not given), the AC50 entry is “inactive”.

As for `Cc1cc(C)c(S(=O)(=O)N2CCCCC2)c(C)c1N(C)S(=O)(=O)c1ccccc1`, the half-maximal activity concentration (AC50) is 2 µM (active).

Regarding `N#Cc1cc2[nH]c(=O)c(=O)[nH]c2cc1[N+](=O)[O-]`, the AC50 entry is “inactive”.

`CCOC(=O)CC1NC(=O)c2ccccc21` (stereo not given): the AC50 entry is “inactive”.

In the case of `Cc1cc(C(=O)N[C@@H](c2ccccc2)[C@]2(C)C[C@H]2[C@@H](C)C(=O)Nc2ccc3ccccc3c2)n(C)n1`, the AC50 was 3.98 µM (active).

In the case of `Cc1ccc(OCCCN2C(=O)C(=O)c3cccc(C)c32)cc1`, the AC50 is 8.91 µM (active).

For `COC(=O)N1CCC2(CC1)CN(C(=O)Nc1cccc(C#N)c1)C2`, the AC50 entry is “inactive”.

Regarding `COc1ccc(-c2cc(C(F)F)nc(-n3nc(C)cc3C)n2)cc1`, the AC50 is 28.2 µM (active).

Consider `O=S(=O)(N/N=C\C=C\c1ccccc1)c1ccc(Br)cc1`, for which the AC50 is 0.501 µM (active).

Turning to `CCn1cc(C(=O)O)c(=O)c2cnc(N3CCNCC3)nc21`, the AC50 entry was “inactive”.

`Cc1ccc(C(=O)NCCNc2ccc(Cl)cc2[N+](=O)[O-])o1`: the AC50 was 10 µM (active).

On to `c1ccc2cc(NCNc3ccc4ccccc4c3)ccc2c1`, for which the AC50 was 3.98 µM (active).

For `COC(=O)c1ccc(NC(=O)C2CCCCC2C(=O)O)cc1` (stereo not given), the AC50 entry was “inactive”.

For `CON1C(=O)C(=O)N(OC)C(C)(C)C1C` (stereo not given), the AC50 result was “inactive”.

Take `O=C(CSc1nc2ccccc2s1)NNC(=S)Nc1ccc(Br)cc1`: the half-maximal activity concentration (AC50) is 5.01 µM (active).

As to `CC(=O)N[C@H](Cc1ccc(O)cc1)C(=O)O`, the activity, negative = inhibition was 2.06% [at 11.4 µM].

With `O=C(c1cnccn1)N1CCC2(CC1)CN(Cc1nccs1)C2`, the AC50 result is “inactive”.

As for `CCN[C@@H]1C[C@H](C)S(=O)(=O)c2sc(S(N)(=O)=O)cc21`, the AC50 result is “inactive”.

In the case of `O=C(O)CN(CCOCCOCCN(CC(=O)O)CC(=O)O)CC(=O)O`, the AC50 entry is “inactive”.

Turning to `CC(O)CN(CCC(N)=O)CCC(N)=O` (stereo not given), the AC50 entry is “inactive”.

For `Clc1cccc(Nc2ncnc3ccc(Br)cc23)c1`, the AC50 is 14.1 µM (active).

With `CC(=O)NNC(=O)CCC(=O)Nc1ccccc1`, the AC50 entry was “inactive”.

Regarding `Cc1ccc(NC(=S)/C(=C(\[O-])c2ccc(C)c([N+](=O)[O-])c2)[n+]2ccccc2)cc1C`, the AC50 entry is “inactive”.

Regarding `CC(=O)c1sc(N)c(C(=O)OC(C)C)c1C`, the AC50 is 10 µM (active).

As for `c1ccc(SC(Sc2ccccc2)c2ccc3c(c2)OCO3)cc1`, the AC50 was 3.16 µM (active).

Regarding `Cc1nc2c(C(=O)NCCC(C)C)c[nH]n2c(=O)c1Cc1ccccc1F`, the AC50 was 2.82 µM (active).

Regarding `Cn1c(=O)n(C)c2cc(/C=N/n3cnnc3)ccc21`, the AC50 was 2.24 µM (active).

For the compound `COc1ccc(CNc2ncncc2-c2ccc(C(=O)N(C)C)cc2)c(OC)c1`, the activity, negative = inhibition is -28.8% [at 2.29 µM].

Take `CCN1CCCCC(=N/O)/C(=N/O)CCCC1`: the activity, negative = inhibition was -7.4% [at 11.4 µM].

As for `CSc1ccccc1NC(=O)CSCc1ccc(C)cc1`, the AC50 is 10 µM (active).

As to `O=C(O)CC/C=C\CC[C@H]1[C@@H](N2CCCCC2)[C@@H](O)C[C@@H]1OCc1ccc(-c2ccccc2)cc1`, the AC50 result was “inactive”.

With `O=C(O)COC(=O)Cc1ccccc1Nc1c(Cl)cccc1Cl`, the AC50 was 1.58 µM (active).

Regarding `CCNc1ncc2nc(-c3ccc(OC)cc3)c(=O)n(CCOC)c2n1`, the AC50 result was “inactive”.

In the case of `CN=C1S/C(=C\c2ccc(Sc3ccc(Cl)cc3)o2)C(=O)N1C`, the AC50 is 1.26 µM (active).

As to `C[C@H](O)[C@H](O)[C@@H]1CNc2nc(N)[nH]c(=O)c2N1`, the AC50 entry was “inactive”.

For `COC(=O)c1nnn(Cc2ccccc2)c1N`, the AC50 result is “inactive”.

With `CCOC(=O)CCN1C(=O)[C@H]2[C@H]3[C@H](O)[C@H](O)C/C(=N/OC[C@@H](O)COCc4ccco4)[C@H]3CC[C@@H]2C1=O`, the activity, negative = inhibition is 10.4% [at 11.4 µM].

A word on the AC50: it is the concentration giving half of the maximal activity seen.
